TDP1 cell noCPT: qHTS for Inhibitors of human tyrosyl-DNA phosphodiesterase 1 (TDP1): qHTS in cells in absence of CPT. DT40 Tdp1-/- hTDP1 cells, no CPT, ATP luminescence, 48 h. Potency, µM (doses to about 46.2 µM), usual class: inhibitors. actives 15% (n = 420,000). AID 686978, 2013; note: nearly all actives have a fitted effect of over 55% in size
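Camptothecin absent (DMSO only). Human TDP1-complemented DT40 knockout cells, 400 cells/well, 37 °C for minimum 48 hr; ATP measured via CellTiter-Glo, 30 min dark incubation, luminescence.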
DT40 TDP1 CPT: DT40-hTDP1 cell growth loss with CPT | chicken DT40 Tdp1-/-;hTDP1 cells + 20 nM CPT, ATP luminescence, 48 h | Potency, µM (titrated, usually from 46.2 µM), usual class: inhibitors | actives 12% (n = 420,000); note: nearly all actives have a fitted effect of over 55% in size
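Chicken DT40 Tdp1-/- cells complemented with human TDP1, 400 cells/well, exposed to compounds plus 20 nM camptothecin for at least 48 h at 37 C; viability read as ATP content by CellTiter-Glo luminescence.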
HT1080-NT tox: kills 2HG-producing HT-1080-NT fibrosarcoma cells | HT-1080-NT fibrosarcoma viability, CellTiter-Glo ATP luminescence, 48 h | Potency, µM (titrated, usually from 46.1 µM), hits mostly cytotoxic | actives 1.6% (n = 360,000);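 note: NT is the 2HG producing partner of a matched IDH1 knockdown line; nearly all actives have a fitted effect of over 55% in size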
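Compounds were tested in concentration-response format on HT-1080-NT cells for 48 hours at 37 degrees C. Cell viability came from CellTiter-Glo luminescence; curves were classified by r2, response magnitude and activity.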
KB-3-1 tox: KB-3-1 parental cell cytotoxicity; KB-3-1 viability, CellTiter-Glo ATP luminescence, 72 h; Potency, µM (series often up to 46.1 µM), most hits filed as cytotoxic; actives 1.4% (n = 400,000); AID 1347075; note: nearly all actives have a fitted effect of over 60% in size
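Screening of KB-3-1 cells (DMEM, 10% FBS, phenol-red free) ran from lowest to highest compound concentration; after 72 h at 37 °C viability was read luminescently and curves fitted.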
HT1080 IDH1KD tx: toxicity to HT-1080 IDH1 knockdown cells (counter line) | HT-1080 IDH1 knockdown viability, ATP luminescence, 48 h | Potency, µM (top dose mostly 46.1 µM), actives largely listed as cytotoxic | actives 2% (n = 360,000) | AID 686971
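% activity derives from luminescence (CellTiter-Glo), normalised to DMSO and no-cell wells. HT-1080-IDH1KD cells, 750/well, had 48 h compound exposure at 37 °C.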
KB-V1 cytotox: KB-V1 MDR subline cytotoxicity | KB-V1 MDR cells viability, CellTiter-Glo, 72 h | Potency, µM (top dose mostly 46.1 µM), hits mostly cytotoxic | AID 1347076 | actives 3.4% (n = 400,000); note: nearly all actives have a fitted effect of over 60% in size
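Cytotoxicity toward P-gp-expressing KB-V1 cells was determined as loss of CellTiter-Glo luminescence after 72 h at 37 degrees C. Compounds were tested in quantitative HTS format across a concentration range, with curves fitted to normalized data.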
Each line names hits and unclear results; the compound was inactive in the other large screens; ! = not confirmed by another sample. Only some compounds are listed: those with a hit (about 19% of all), similar ones and a draw of the others. Calls come from the whole dose curve; as a rule, active = well fitted curve in the direction sought with a large enough effect; inconclusive = small, poorly fitted or top-dose-only effect, or another doubt; inactive = no such curve, though single readings can be large; an effect the other way counts as inactive or inconclusive.

CCOC(=O)c1nnn(CC(=O)NC(=O)Nc2ccccc2)c1C(=O)OCC	none
COc1cccc(S(=O)(=O)Nc2ccc3sc(C)nc3c2)c1	TDP1 cell noCPT 23µM, DT40 TDP1 CPT inconclusive, KB-3-1 tox inconclusive
COc1cc(-c2noc(C)c2C#CC2(N)CCCCC2)cc(OC)c1OC	TDP1 cell noCPT inconclusive, DT40 TDP1 CPT inconclusive, KB-3-1 tox inconclusive, KB-V1 cytotox 20.6µM!
CC(C)(C)NC(=O)C1CCN(S(=O)(=O)c2cccc(C(F)(F)F)c2)CC1	none
CCOC(=O)C1CCCN(C(=O)c2ccc(SC(F)(F)F)cc2)CC1 (centres undefined)	TDP1 cell noCPT inconclusive, DT40 TDP1 CPT inconclusive
COc1ccc(Cn2c(C(=O)O)c(CNCCc3cccs3)c3ccc(C)cc32)cc1	TDP1 cell noCPT 23.1µM, DT40 TDP1 CPT inconclusive (no result: HT1080-NT tox, HT1080 IDH1KD tx)
CCOc1ccc(NCc2cccn2-c2nnc(N3CCC(C(=O)NCCCN4CC(C)CC(C)C4)CC3)s2)cc1 (centres undefined)	TDP1 cell noCPT inconclusive, DT40 TDP1 CPT inconclusive, HT1080-NT tox 21µM, HT1080 IDH1KD tx inconclusive
O=S(=O)(NCCC1=CCCCC1)c1ccc(F)cc1	none
Cc1ccccc1OCCSc1nc2ccc(NC(=O)c3ccccc3)cc2s1	TDP1 cell noCPT inconclusive, KB-3-1 tox inconclusive (no result: HT1080-NT tox, HT1080 IDH1KD tx)
Cc1cncn1CCc1nc2c3ccccc3nc(SCC(=O)Nc3ccccc3F)n2n1	TDP1 cell noCPT inconclusive, DT40 TDP1 CPT inconclusive (no result: HT1080-NT tox, HT1080 IDH1KD tx)
CN1CCC/C1=C1/C(=O)N(c2ccccc2)N=C1NC(=O)Nc1cccc(Cl)c1	TDP1 cell noCPT 14.6µM, DT40 TDP1 CPT 8.2µM
O=C(Nc1ccc(N2CCOCC2)c(S(=O)(=O)Nc2ccc(Cl)cc2)c1)c1cnccn1	TDP1 cell noCPT 18.4µM, DT40 TDP1 CPT 16.4µM, KB-V1 cytotox inconclusive
Cc1ccc(OCc2nc(-c3ccc(C(=O)N4CCN(c5cccc(C(F)(F)F)c5)CC4)cc3)oc2C)cc1	TDP1 cell noCPT inconclusive, DT40 TDP1 CPT 16µM (no result: HT1080-NT tox, HT1080 IDH1KD tx)
CCCc1nc(SCC(=O)N2CCOCC2)c2c(C)c(C)sc2n1	TDP1 cell noCPT inconclusive, KB-V1 cytotox 9.2µM
O=[N+]([O-])c1ccc(O)c(C2=NNC(c3ccccc3F)C2)c1 (centres undefined)	TDP1 cell noCPT 16.4µM, DT40 TDP1 CPT 23.1µM, HT1080-NT tox 20.6µM, KB-3-1 tox inconclusive, HT1080 IDH1KD tx inconclusive, KB-V1 cytotox inconclusive
Cc1ccc(NC(=O)c2cc3c(-c4ccccc4)nn(-c4ccccc4)c3s2)cc1	KB-V1 cytotox inconclusive (no result: TDP1 cell noCPT, DT40 TDP1 CPT, HT1080-NT tox, HT1080 IDH1KD tx)
COc1ccc(NC(=O)Cc2nnc(SCC(=O)NC3CCCC3)n2C)cc1	none
CCOc1ccc(OCCCC(=O)N2CCN(S(=O)(=O)c3ccccc3C#N)CC2)cc1	TDP1 cell noCPT inconclusive, DT40 TDP1 CPT inconclusive
COCC(C)NC(=O)c1cc2c(ccc3ccccc32)oc1=O (centres undefined)	TDP1 cell noCPT inconclusive, DT40 TDP1 CPT inconclusive
O=C(CSc1nnnn1C1CCCCC1)Nc1ccccc1F	none
Cc1nn(Cc2c(F)c(F)c(F)c(F)c2F)c(C)c1NC(=O)c1ccc(COc2ccccc2Cl)cc1	TDP1 cell noCPT 1.5µM, DT40 TDP1 CPT inconclusive, KB-V1 cytotox inconclusive
O=C(Nc1ccc(N2CCOCC2)c(S(=O)(=O)Nc2ccc(Cl)cc2)c1)c1ccc(=O)[nH]n1	none
COc1ccc(-c2cc(C(F)F)nn2-c2ccc(S(N)(=O)=O)cc2)cc1F	none (no result: HT1080-NT tox, KB-3-1 tox, HT1080 IDH1KD tx, KB-V1 cytotox)
CCN(CC)C1Oc2cc3c(cc2C(c2cccc(OC)c2O)C1C)OCO3 (centres undefined)	TDP1 cell noCPT 23µM, DT40 TDP1 CPT inconclusive, HT1080-NT tox inconclusive, KB-3-1 tox inconclusive, HT1080 IDH1KD tx inconclusive, KB-V1 cytotox inconclusive

Assay outcomes (PubChem)
